D1 antagonist: antagonists of human D1 dopamine receptor. P21728. activity change, negative = inhibition, % at 10 µM. HEK293 TREx D1 cells, calcium flux, dopamine EC80; hits give low values. AID 504652. actives 3.2% (n = 360,000); in the data active = activity change below about -30%
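Calcium flux readout: force-coupled, inducible Hek293 Trex D1 line, cells induced overnight at 30 C with tetracycline, dye-loaded 30–90 min at RT. Antagonism scored against EC80 dopamine challenge given 180 s after compound.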
USP2a inh: blocks human ubiquitin-specific protease USP2a | O75604 | USP2 core, Ub-CHOP2 coupled fluorogenic reporter, 485/531 | Potency, µM (titrated, usually from 38.3 µM), hits mostly inhibitors | actives 0.01% (n = 330,000) | AID 463254
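Cell-free coupled assay: 10nM USP2 core preincubated 30min RT with compound in Tris-HCl pH 8.0/CaCl2/CHAPS buffer, then 25nM Ub-CHOP2 and 25nM reporter substrate; fluorescence (Ex 485/Em 531) read after 60min RT, normalized to NEM inhibition, concentration-response curves fitted.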
Eya2 inh: inhibitors of human Eya2 phosphatase activity; O00167; recombinant Eya2, OMFP fluorescence dephosphorylation (OMFP is methylfluorescein phosphate); Potency, µM (highest dose often 76.9 µM), usual class: inhibitors; actives 0.006% (n = 330,000); AID 488837
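Eya2 protein (added as 0.2 uM solution) was preincubated with compound for 10 min at ambient temperature in 50 mM HEPES pH 7.5, 50 mM NaCl, 5 uM MgCl2, 0.05% BSA, 1 mM DTT. OMFP (added at 50 uM) then reacted 10 min; fluorescence read at 485/525 nm.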
D1 potentiator: enhances dopamine response at the human D1 receptor. P21728. HEK293 TREx D1 cells, calcium flux, dopamine EC20 potentiation. potentiation, % at 10 µM. actives 0.036% (n = 360,000); in the data active = potentiation above about 30%
D1 agonist: activates the human D1 dopamine receptor; activation, % at 2 µM; P21728; AID 504660; actives 1% (n = 360,000); HEK293 T-REx D1 cells, calcium flux, agonist mode; in the data active = activation above about 30%
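Tetracycline-induced HEK293 TREx D1 cells, force-coupled to calcium signalling, were dye-loaded with a no-wash calcium kit. Compound was pin-added after a 10 s baseline. Fluorescence was read kinetically at 1 cycle/s for 180 s, with calcium rises flagged as agonism.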
GALK inh: inhibitors of human galactokinase; Purified GALK, Kinase-Glo residual ATP luminescence; AID 1868; actives 0.007% (n = 270,000); Potency, µM (doses to about 57.5 µM), most hits filed as inhibitors; P51570
Target sequence (P51570 whole entry, looked up): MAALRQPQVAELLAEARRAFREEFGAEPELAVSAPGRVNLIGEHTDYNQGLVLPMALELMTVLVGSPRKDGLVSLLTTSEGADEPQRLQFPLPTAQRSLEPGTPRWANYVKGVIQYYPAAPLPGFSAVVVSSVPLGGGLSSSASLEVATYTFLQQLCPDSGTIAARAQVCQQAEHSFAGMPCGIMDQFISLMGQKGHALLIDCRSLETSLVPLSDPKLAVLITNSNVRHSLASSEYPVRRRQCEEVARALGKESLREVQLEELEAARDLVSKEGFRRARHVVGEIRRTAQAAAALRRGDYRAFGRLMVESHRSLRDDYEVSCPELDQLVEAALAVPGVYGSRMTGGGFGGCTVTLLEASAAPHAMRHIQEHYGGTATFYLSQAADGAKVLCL
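ATP-depletion format; final 35 uM ATP, 100 uM D-galactose, 5 nM enzyme; pH 8.0 HEPES/Mg2+ buffer; 60 min RT; luminescence read 10 min after detection reagent.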
Each line names hits and unclear results; the compound was inactive in the other large screens. Compounds with a hit are over-represented: about 3.9% of the library has one in this group of screens. Unless noted, calls follow the shape of the dose curve; as a rule, active = well fitted inhibition curve with a large enough effect; inconclusive = small, poorly fitted or top-dose-only effect, or effect the other way; inactive = flat fitted curve, though single readings scatter.

COC(=O)c1ccc(NC(=O)CC2C(=O)N(c3cccc(OC)c3)C(=O)N2C(C)C)cc1 (configuration not stated)	D1 antagonist -32 (no result: USP2a inh, Eya2 inh, GALK inh)
FC(F)(F)c1cccc(NC(=S)N2CCN(c3ccccn3)CC2)c1	D1 antagonist -30
COc1ccc(CCNC(=O)c2ccc3c(c2)c(C)c(C)n3Cc2ccc(F)cc2)c(OC)c1OC	D1 antagonist -55 (no result: USP2a inh, Eya2 inh, GALK inh)
Nc1c(C(=O)NCc2ccc3c(c2)OCO3)nnn1Cc1ccc(Br)cc1	D1 agonist 31 (no result: GALK inh)
Cc1ccc(C)c(NC(=O)CSc2ccc(-c3ccco3)nn2)c1	none
COc1ccc(C(=O)Nc2nnc(S(=O)(=O)N(C)c3ccc(C)cc3)s2)cc1	none (no result: USP2a inh, Eya2 inh, GALK inh)
COc1ccc(C)cc1NC(=O)CN1CCN(C/C=C/c2ccccc2)CC1	D1 agonist 38.0
CCCSc1nnc(NC(=O)c2ccco2)s1	none
CC(C)NC(=O)C1CCN(C2CCN(C(=O)Cc3ccc4c(c3)OCO4)CC2)CC1	D1 antagonist -32.9
CSc1nc(-c2ccc(Cl)cc2)nc(N)c1C#N	none
CCCN(CC1CC1)C(=O)COC(=O)c1[nH]c(C)c(C(=O)OCC)c1C	D1 agonist 30.1
CCCn1c2ccccc2c2cnn(CC(=O)NCCc3ccc(OCC)c(OCC)c3)c(=O)c21	none (no result: USP2a inh, Eya2 inh, GALK inh)
O/N=C(/CCc1ccccc1)c1ccc2c(c1)OCCO2	D1 antagonist -41
Cc1ccc(C)c(N2CCN(C(=O)c3c4c(nc5ccccc35)C(=O)N(C3CCCCC3)C4)CC2)c1	none (no result: USP2a inh, Eya2 inh, GALK inh)
COc1ccc(NC(=O)C2C(=O)N(C)C3(C)CC2c2ccccc2O3)cc1 (configuration not stated)	D1 antagonist -32
O=C(O)c1ccc(-n2cc(C(=O)c3ccccc3O)cn2)cc1	none
CCn1cc(C(=O)NC(C)C)c(=O)c2cc(F)c(N3CCN(C(=O)c4ccco4)CC3)cc21	D1 antagonist -31
Cc1ccc(N2CCN(C(=O)c3noc4c3COc3ccc(C)cc3-4)CC2)c(C)c1	none (no result: USP2a inh, Eya2 inh, GALK inh)
O=C(NCCCCc1ccccc1)c1ccccc1F	none
COCCN(CCOC)Cc1c(O)ccc2c1O/C(=C\c1ccc(C)o1)C2=O	USP2a inh inconclusive, Eya2 inh inconclusive
Cc1ccc(CSCC(=O)N2CCN(c3ccccc3F)CC2)cc1	none (no result: USP2a inh, Eya2 inh, GALK inh)
CCCNC(=O)CCSc1nc(-c2ccc3c(c2)OCO3)cc(C(F)(F)F)n1	none (no result: USP2a inh, Eya2 inh, GALK inh)
O=C(N/N=C(\c1ccccc1)c1cccnc1)c1ccc(O)cc1	none
CN(C)c1ccc(CN(C(=O)c2cccs2)C2CCS(=O)(=O)C2)cc1 (configuration not stated)	none
CCSC1=C(C#N)C(c2ccc(F)cc2)CC(=O)N1 (configuration not stated)	D1 antagonist -32
COCCCNC(=O)CS(=O)Cc1nc(-c2ccccc2C)oc1C (configuration not stated)	D1 antagonist -48
CCOC(=O)c1c(CSc2ccccc2)n(C)c2cc(Br)c(OC)c(O)c12	none
Cc1cc(C)cc(Nc2cc(C(=O)NCCCN(C)C3CCCCC3)c3ccccc3n2)c1	D1 agonist 43.7 (no result: USP2a inh, Eya2 inh, GALK inh)
CCOc1ccc(NC(=O)CN(C)C(=O)c2ccc(=O)[nH]c2)cc1OCC	D1 antagonist -77
CN1CCN(c2ccc(NC(=O)c3ccc(Br)o3)cc2)CC1	D1 antagonist -41
Cn1c(SCc2ccc(F)cc2)nc2ccc(C(=O)NCc3ccccc3)cc21	none (no result: USP2a inh, Eya2 inh, GALK inh)
CCOCCCNC(=O)c1ccc(Cn2c(=O)c3cccn3c3cccnc32)cc1	none (no result: USP2a inh, Eya2 inh, GALK inh)
Cc1nc2c(-c3ccccc3)c(C)nn2c(C)c1CCC(=O)NCc1cccc(Cl)c1	none (no result: USP2a inh, Eya2 inh, GALK inh)
C/C(=N\NC(=O)C(=O)Nc1cccc(C(F)(F)F)c1)c1ccc(Cl)s1	D1 antagonist -39.0
Cn1nc(C(=O)Nc2cccc(C(F)(F)F)c2)c2c1-c1ccccc1S(=O)(=O)C2	none (no result: USP2a inh, Eya2 inh, GALK inh)
COc1cccc(/C=N/NC(=O)c2[nH]c(C)c(C(=O)N/N=C/c3cccc(OC)c3)c2C)c1	D1 antagonist -41 (no result: GALK inh)
CCOC(=O)c1ccc(Nc2nc3nonc3nc2Nc2cccc(C)c2C)cc1	D1 antagonist -39 (no result: USP2a inh, Eya2 inh, GALK inh)
N/C(Cn1nnc(-c2ccccc2)n1)=N\O	none
Cc1ccc(N2CCN(c3c(CN4CCCC4)c(=O)oc4ccccc34)CC2)c(C)c1	none (no result: USP2a inh, Eya2 inh, GALK inh)
CN(C)c1ccc(/C=C2\SC(=O)N(CC(O)Cn3c4ccccc4c4ccccc43)C2=O)cc1 (configuration not stated)	D1 agonist 46
CC(C)(NC(=O)c1cc(Cl)c2ccccc2c1O)C(=O)O	D1 antagonist -30
CC1CCN(C(=O)c2cnn(-c3cccc(Cl)c3)c2C2CCN(C(=O)OC(C)(C)C)CC2)CC1	none (no result: USP2a inh, Eya2 inh, GALK inh)
CCn1nc(-c2ccccc2)c(-c2ccccc2)c(C(=O)Nc2ccc(S(N)(=O)=O)cc2)c1=O	none (no result: USP2a inh, Eya2 inh, GALK inh)
Cc1ccc(-n2c(SCC(=O)N3CCOCC3)nc(O)c(Cc3ccccc3)c2=O)cc1	D1 antagonist -31
CCn1c(=N)n(CCOc2ccc(Br)cc2)c2ccccc21	D1 agonist 89 (no result: USP2a inh, Eya2 inh, GALK inh)
Cc1c(-c2cccc(NC(=O)c3ccc(F)c(F)c3)c2)nc2ncccn12	D1 antagonist -36.4 (no result: USP2a inh, Eya2 inh, GALK inh)
Cc1nc2c(-c3ccccc3)c[nH]n2c(=O)c1Cc1ccccc1	D1 agonist 36.5 (no result: D1 potentiator)
Cc1ccc(C[C@H](C(=O)O)N2C(=O)c3ccc(C(=O)O)cc3C2=O)c(C)c1	none (no result: GALK inh)
Nc1c(C(=O)NCc2ccc3c(c2)OCO3)nnn1CC(=O)Nc1ccc(Br)cc1	none
CC(=O)c1cc(C(=O)Nc2cccc(C)c2)c2ccccn12	none (no result: USP2a inh, Eya2 inh, GALK inh)
O=S1(=O)N=C(N/N=C/c2cccs2)c2ccccc21	D1 antagonist -31
CCc1ccc(CNC(=O)c2ccc3nc(SCc4ccc(F)cc4)n(C)c3c2)cc1	D1 agonist 40 (no result: USP2a inh, Eya2 inh, GALK inh)
COc1ccc(NC(=O)CNC(=O)C23CC4CC(CC(C4)C2)C3)c(OC)c1	none (no result: GALK inh)
O=C1S/C(=C/c2ccccc2)C(=O)N1CC(O)Cn1c2ccccc2c2ccccc21 (configuration not stated)	none
Cc1sc2ncnc(SCC(=O)N3CCCC(C(F)(F)F)C3)c2c1C (configuration not stated)	D1 antagonist -38
O=C(Nc1ccc2c(c1)oc1ccccc12)c1ccncc1	none
Cc1ccc(S(=O)(=O)Nc2cc3c(cc2Cl)n(C)c(=O)c(=O)n3C)cc1	none (no result: USP2a inh, Eya2 inh, GALK inh)
COc1ccc(-n2ncc3c(SCC(=O)N4CCN(c5ccccc5OC)CC4)ncnc32)cc1	D1 antagonist -53

Source: PubChem BioAssay
